# From PubChem BioAssay (EPA / NIEHS)
# Results filed as inconclusive are left out. The source holds several records for some structures; these can differ, active in one and inactive in another. The source made the active and inactive calls. Rule for the calls, unless noted: active = hit-call score of the fitted dose curve at least 0.9, where 1 is the maximum; inconclusive = response in the unintended direction; inactive = score below 0.9.
# Columns and labels:
# [1] = ATG_M_19_CIS: Attagene CIS-FACTORIAL HepG2 Assay for M19 Transcription Factor (Internal Marker) (AID 2282939; active = hit-call score of the fitted dose curve at least 0.9, where 1 is the maximum; inactive = score below 0.9); conditions: HepG2 Attagene CIS-FACTORIAL M19 internal marker reporter; actives raise or lower the signal
# How it was run: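 Readout: fluorescent reporter-transcript fragments by capillary electrophoresis after RT-PCR. Human HepG2 liver cells carried transfected MRTU constructs reporting endogenous transcription-factor activity; exposure 24 h. Gain or loss of signal fitted relative to DMSO.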
# [2] = ATG_GRE_CIS: Attagene CIS-FACTORIAL HepG2 Assay for human Glucocorticoid Response Elements (GRE) (AID 2282947; active = hit-call score of the fitted dose curve at least 0.9, where 1 is the maximum; inactive = score below 0.9); conditions: HepG2 GRE cis-reporter, Attagene multiplex mRNA; actives raise or lower the signal
# How it was run: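 Reporter transcripts read by RT-PCR with capillary electrophoresis fluorescence after a 24 h chemical exposure of HepG2 cells transiently transfected with multiple cis-element reporter units. Gain or loss fitted against DMSO.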
# [3] = target: Paired box protein Pax-6 (Homo sapiens) (UniProt P26367); assay: ATG_Pax6_CIS: Attagene CIS-FACTORIAL HepG2 Assay for human Paired Box 6 (PAX6) (AID 2282956; active = hit-call score of the fitted dose curve at least 0.9, where 1 is the maximum; inactive = score below 0.9); conditions: HepG2 CIS-FACTORIAL PAX6 reporter transcription, RNA readout; actives raise or lower the signal
# How it was run: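 DMSO-referenced bidirectional fits of reporter mRNA fluorescence; HepG2 with transient cis-promoter MRTUs, 24 h post-dose, RT-PCR plus capillary electrophoresis detection.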
# [4] = target: Hepatocyte nuclear factor 4-alpha (Homo sapiens) (UniProt P41235); assay: ATG_HNF4a_TRANS: Attagene TRANS-FACTORIAL HepG2 Assay for human Hepatocyte Nuclear Factor 4 alpha (HNF4a) (AID 2282982); conditions: HepG2 HNF4a transactivation reporter, mRNA readout
# How it was run: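 Activity of an exogenous HNF4a–Gal4 fusion scored as induced GAL4-UAS reporter transcripts after 24 h chemical exposure of transfected human HepG2 cells. Read-out via RT-PCR with 6-FAM labelling and capillary electrophoresis; rise over DMSO baseline.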
# [5] = ATG_NFI_CIS: Attagene CIS-FACTORIAL HepG2 Assay for human Nuclear Factor I (NFI) (AID 2282989; active = hit-call score of the fitted dose curve at least 0.9, where 1 is the maximum; inactive = score below 0.9); conditions: HepG2 cis-regulatory reporter, NFI response element transcription; actives raise or lower the signal
# How it was run: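 Read-out: reporter mRNA via RT-PCR plus capillary electrophoresis with fluorescence detection. Transiently transfected HepG2 (endogenous TF activity on cis promoters), 24 h compound exposure; gain or loss of signal fitted against DMSO.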
# [6] = ATG_NF_kB_CIS: Attagene CIS-FACTORIAL HepG2 Assay for human Nuclear Factor Kappa B (NF-kB) (AID 2282991; active = hit-call score of the fitted dose curve at least 0.9, where 1 is the maximum; inactive = score below 0.9); conditions: HepG2 Attagene cis-factorial NF-kB reporter mRNA; actives raise or lower the signal
# How it was run: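 After 24 h compound incubation, transfected HepG2 cells yield total RNA; reporter cDNA is PCR-amplified, end-labelled with 6-FAM, HpaI-digested and analysed on a genetic analyser. Endogenous factor activity, DMSO-referenced bidirectional fit.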
# [7] = target: Retinoic acid receptor RXR-alpha (Homo sapiens) (UniProt P19793); assay: ATG_RXRa_TRANS: Attagene TRANS-FACTORIAL HepG2 Assay for human Retinoid X Receptor alpha (RXRa) (AID 2283012)
# How it was run: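 TRANS format reporting activity of exogenous RXRa-Gal4 chimera in transiently transfected HepG2, 24 h exposure. Reporter transcripts quantified by RT-PCR with capillary electrophoresis, with gain of signal scored relative to DMSO.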
# [8] = ATG_GATA_CIS: Attagene CIS-FACTORIAL HepG2 Assay for human GATA Binding Protein (AID 2282944; active = hit-call score of the fitted dose curve at least 0.9, where 1 is the maximum; inactive = score below 0.9); conditions: HepG2 GATA cis-element reporter, Attagene multiplex mRNA; actives raise or lower the signal
# How it was run: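 Read-out: fluorescent reporter mRNA fragments resolved by capillary electrophoresis after RT-PCR. Human liver HepG2 cells carried transiently transfected cis-regulated reporter constructs; chemicals incubated 24 h; gain or loss of signal fitted relative to DMSO.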
# [9] = target: Hepatocyte nuclear factor 6 (Homo sapiens) (UniProt Q9UBC0); assay: ATG_HNF6_CIS: Attagene CIS-FACTORIAL HepG2 Assay for human Hepatocyte Nuclear Factor 6 (HNF6) (AID 2282952; active = hit-call score of the fitted dose curve at least 0.9, where 1 is the maximum; inactive = score below 0.9); conditions: HepG2 Attagene cis-factorial HNF6 reporter transcription; actives raise or lower the signal
# How it was run: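 Endogenous transcription factor activity in human HepG2 liver cells was captured through cis-regulated reporter constructs. After 24 h treatment, reporter mRNA was measured by RT-PCR with capillary electrophoresis, and activity was fitted in both directions relative to DMSO.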
# [10] = ATG_PBREM_CIS: Attagene CIS-FACTORIAL HepG2 Assay for human Phenobarbital-responsive Enhancer Module (PBREM) (AID 2282955; active = hit-call score of the fitted dose curve at least 0.9, where 1 is the maximum; inactive = score below 0.9); conditions: HepG2 PBREM cis-reporter, Attagene multiplexed transcription; actives raise or lower the signal
# How it was run: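 Readout: reporter mRNA, fluorescent RT-PCR fragments separated by capillary electrophoresis. System: HepG2 transiently transfected with cis-regulated reporter units. Exposure: 24 h. Analysis: bidirectional, DMSO baseline.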
# [11] = target: human Retinoid X Receptor beta (RXRb), RXRB (gene 6257) (UniProt P28702); assay: ATG_RXRb_TRANS: Attagene TRANS-FACTORIAL HepG2 Assay for human Retinoid X Receptor beta (RXRb) (AID 2283013)
# How it was run: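 Readout is reporter transcript induction after 24 h dosing. It is measured by RT-PCR of total RNA followed by fluorescent capillary electrophoresis. HepG2 liver cells carry transfected multiple reporter units driven by an exogenous RXRb-Gal4 fusion; activity is relative to DMSO.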
# [12] = target: human Vitamin D Receptor (VDR), VDR (gene 7421) (UniProt P11473); assay: ATG_VDR_TRANS: Attagene TRANS-FACTORIAL HepG2 Assay for human Vitamin D Receptor (VDR) (AID 2283022)
# How it was run: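 Fluorescence of labelled reporter cDNA fragments, resolved by capillary electrophoresis, gives mRNA induction after 24 h treatment of HepG2 cells carrying transfected Gal4-fusion reporter units. Activity is fitted in the positive direction with DMSO as baseline.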
# [13] = TOX21_p53_BLA_p2_viability: Viability Assessment in the Tox21 HCT-116 p53 Agonism Beta-lactamase Assay, Phase 2 (AID 2283591);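 note: compound exposure lasted 16 h at 37 °C; actives lower the ATP signal meaning cytotoxicity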
# How it was run: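 Cytotoxicity readout: CellTiter-Glo ATP luminescence, 30 min at room temperature, after the beta-lactamase read. Cells were HCT116 exposed 16 h at 37C to compounds pin-transferred at 217-fold dilution from DMSO stocks.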
# [14] = target: Cellular tumor antigen p53 (Homo sapiens) (UniProt P04637); assay: TOX21_p53_BLA_p2_ratio: Tox21 HCT-116 p53 Agonism Beta-lactamase Assay, Ratio, Phase 2 (AID 2283592)
# How it was run: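 Cleaved-to-uncleaved substrate ratio (460 vs 530 nm) measured in HCT116 cells with an inducible beta-lactamase reporter linked to p53 activity. Compounds incubated 16 h at 37C before 2 h room-temperature CCF4-AM loading.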
# [15] = target: Cellular tumor antigen p53 (Homo sapiens) (UniProt P04637); assay: TOX21_p53_BLA_p3_ratio: Tox21 HCT-116 p53 Agonism Beta-lactamase Assay, Ratio, Phase 3 (AID 2283596)
# How it was run: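 Cells were seeded at 4000/well, rested 5 h at 37C, then dosed with DMSO compound solutions (217-fold dilution) for 16 h. CCF4-AM substrate was loaded for 2 h at room temperature, and the 460/530 nm emission ratio was fitted for gain of signal versus DMSO.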
# [16] = target: Cellular tumor antigen p53 (Homo sapiens) (UniProt P04637); assay: TOX21_p53_BLA_p5_ratio: Tox21 HCT-116 p53 Agonism Beta-lactamase Assay, Ratio, Phase 5 (AID 2283599)
# How it was run: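 Beta-lactamase reporter ratio (blue 460 nm over green 530 nm, 405 nm excitation) after 2 h CCF4-AM loading, in HCT-116 cells exposed 16 h at 37 C to compounds pinned at 217-fold dilution. Increases relative to DMSO baseline scored.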
# [17] = target: Cellular tumor antigen p53 (Homo sapiens) (UniProt P04637); assay: TOX21_p53_BLA_p4_ratio: Tox21 HCT-116 p53 Agonism Beta-lactamase Assay, Ratio, Phase 4 (AID 2283601)
# How it was run: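 Signal is the blue/green (460nm/530nm) ratio of cleaved versus uncleaved CCF4-AM substrate, read after 2 h substrate loading. Cells were HCT116 carrying the p53-responsive beta-lactamase reporter, dosed 16 h at 37C, 5% CO2; CellTiter-Glo measured in parallel.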
# [18] = ATG_M_06_TRANS: Attagene TRANS-FACTORIAL HepG2 Assay for M06 Transcription Factor (Internal Marker) (AID 2282983); conditions: HepG2 Attagene TRANS M06 internal marker reporter
# How it was run: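 Human liver HepG2 cells bearing transiently transfected chimeric NR-GAL4 reporter units were treated with chemicals for 24 h. Total RNA was reverse-transcribed, reporter sequences amplified and labelled, then quantified by capillary electrophoresis. Activity was fitted upward relative to DMSO.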
# [19] = ATG_TA_CIS: Attagene CIS-FACTORIAL HepG2 Assay for human TA Basal Promoter (AID 2282964; active = hit-call score of the fitted dose curve at least 0.9, where 1 is the maximum; inactive = score below 0.9); conditions: HepG2 Attagene CIS-factorial TA basal promoter reporter; actives raise or lower the signal
# How it was run: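 Transfected HepG2, 24 h compound exposure; RNA → RT-PCR → FAM primer extension → HpaI cut → CE fluorescence. Gain/loss-of-signal fitted against DMSO negative control. Background-control readout.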
# [20] = ATG_M_32_TRANS: Attagene TRANS-FACTORIAL HepG2 Assay for M32 Transcription Factor (Internal Marker) (AID 2282984); conditions: HepG2 Attagene TRANS M32 internal marker reporter;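 note: transcript level of a background control reporter unit measured by RT-PCR and capillary electrophoresis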
# How it was run: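 Internal background reporter in transfected HepG2: after 24 h chemical exposure, RNA reverse-transcribed, reporter cDNA amplified, fluorescently labelled and HpaI-cut, then sized by capillary electrophoresis. Gain of signal fitted against DMSO control.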
# Cellular tumor antigen p53 (Homo sapiens), sequence (P04637 whole entry, looked up): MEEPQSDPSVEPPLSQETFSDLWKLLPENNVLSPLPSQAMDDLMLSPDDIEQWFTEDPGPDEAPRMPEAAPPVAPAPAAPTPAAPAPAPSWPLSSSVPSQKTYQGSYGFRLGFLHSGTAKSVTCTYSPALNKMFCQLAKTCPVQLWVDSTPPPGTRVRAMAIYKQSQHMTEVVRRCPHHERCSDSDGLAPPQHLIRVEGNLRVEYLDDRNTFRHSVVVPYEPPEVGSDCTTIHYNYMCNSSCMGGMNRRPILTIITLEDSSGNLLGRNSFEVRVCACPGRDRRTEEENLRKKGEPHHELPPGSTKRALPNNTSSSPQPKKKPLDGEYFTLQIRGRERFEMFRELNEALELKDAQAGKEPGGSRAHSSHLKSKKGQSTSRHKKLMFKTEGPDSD
# human Retinoid X Receptor beta (RXRb), RXRB (gene 6257), sequence (P28702 whole entry, looked up, the tested form may be a part): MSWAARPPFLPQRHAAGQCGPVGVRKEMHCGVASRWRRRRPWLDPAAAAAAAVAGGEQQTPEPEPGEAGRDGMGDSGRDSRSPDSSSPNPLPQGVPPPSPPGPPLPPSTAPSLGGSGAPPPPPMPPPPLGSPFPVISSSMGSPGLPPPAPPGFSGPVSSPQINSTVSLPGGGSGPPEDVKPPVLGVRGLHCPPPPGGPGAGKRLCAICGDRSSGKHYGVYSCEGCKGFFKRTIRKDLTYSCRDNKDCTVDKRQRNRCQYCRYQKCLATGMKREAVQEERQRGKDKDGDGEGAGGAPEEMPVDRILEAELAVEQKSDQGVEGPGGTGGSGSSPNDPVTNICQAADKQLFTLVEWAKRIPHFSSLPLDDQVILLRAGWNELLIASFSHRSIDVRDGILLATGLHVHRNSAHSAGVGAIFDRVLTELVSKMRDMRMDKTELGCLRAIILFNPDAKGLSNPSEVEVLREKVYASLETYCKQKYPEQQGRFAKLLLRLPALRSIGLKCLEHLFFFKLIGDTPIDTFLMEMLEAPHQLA
# Hepatocyte nuclear factor 4-alpha (Homo sapiens), sequence (P41235 whole entry, looked up, the tested form may be a part): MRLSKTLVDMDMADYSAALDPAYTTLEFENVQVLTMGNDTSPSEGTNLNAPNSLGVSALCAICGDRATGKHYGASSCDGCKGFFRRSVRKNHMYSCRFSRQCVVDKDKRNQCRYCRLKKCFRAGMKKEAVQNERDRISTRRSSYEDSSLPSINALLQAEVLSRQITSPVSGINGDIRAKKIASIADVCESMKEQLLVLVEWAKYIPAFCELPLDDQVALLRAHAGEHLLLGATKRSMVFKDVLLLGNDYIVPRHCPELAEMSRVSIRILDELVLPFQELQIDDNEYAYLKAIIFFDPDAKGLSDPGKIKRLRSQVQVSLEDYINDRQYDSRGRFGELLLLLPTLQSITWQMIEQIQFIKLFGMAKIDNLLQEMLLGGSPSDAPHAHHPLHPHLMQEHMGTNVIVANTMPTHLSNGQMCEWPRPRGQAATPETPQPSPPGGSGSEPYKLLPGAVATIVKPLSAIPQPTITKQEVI
# Paired box protein Pax-6 (Homo sapiens), sequence (P26367 whole entry, looked up): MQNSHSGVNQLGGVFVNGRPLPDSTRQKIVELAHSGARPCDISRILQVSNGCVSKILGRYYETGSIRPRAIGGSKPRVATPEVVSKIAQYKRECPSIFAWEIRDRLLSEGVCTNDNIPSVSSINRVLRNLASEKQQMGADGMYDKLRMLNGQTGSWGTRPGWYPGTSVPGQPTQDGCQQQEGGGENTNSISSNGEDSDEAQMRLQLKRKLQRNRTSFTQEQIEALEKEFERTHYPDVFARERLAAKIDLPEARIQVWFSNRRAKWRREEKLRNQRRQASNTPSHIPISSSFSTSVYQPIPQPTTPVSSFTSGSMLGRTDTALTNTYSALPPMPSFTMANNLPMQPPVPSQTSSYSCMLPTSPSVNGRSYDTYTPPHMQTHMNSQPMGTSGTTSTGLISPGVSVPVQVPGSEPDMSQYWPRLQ
# Hepatocyte nuclear factor 6 (Homo sapiens), sequence (Q9UBC0 whole entry, looked up): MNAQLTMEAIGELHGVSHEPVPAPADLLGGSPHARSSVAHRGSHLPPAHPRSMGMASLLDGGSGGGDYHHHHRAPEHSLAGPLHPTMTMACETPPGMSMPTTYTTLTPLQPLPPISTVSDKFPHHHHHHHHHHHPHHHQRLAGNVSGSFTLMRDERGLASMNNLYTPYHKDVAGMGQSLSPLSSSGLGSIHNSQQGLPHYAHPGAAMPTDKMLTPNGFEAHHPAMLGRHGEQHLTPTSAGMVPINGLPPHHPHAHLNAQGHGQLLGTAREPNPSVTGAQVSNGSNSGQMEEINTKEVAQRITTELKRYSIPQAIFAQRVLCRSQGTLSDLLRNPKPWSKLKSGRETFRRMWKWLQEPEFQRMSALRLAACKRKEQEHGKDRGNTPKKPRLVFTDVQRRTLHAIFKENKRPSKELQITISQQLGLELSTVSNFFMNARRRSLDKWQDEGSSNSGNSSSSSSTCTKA
# Retinoic acid receptor RXR-alpha (Homo sapiens), sequence (P19793 whole entry, looked up, the tested form may be a part): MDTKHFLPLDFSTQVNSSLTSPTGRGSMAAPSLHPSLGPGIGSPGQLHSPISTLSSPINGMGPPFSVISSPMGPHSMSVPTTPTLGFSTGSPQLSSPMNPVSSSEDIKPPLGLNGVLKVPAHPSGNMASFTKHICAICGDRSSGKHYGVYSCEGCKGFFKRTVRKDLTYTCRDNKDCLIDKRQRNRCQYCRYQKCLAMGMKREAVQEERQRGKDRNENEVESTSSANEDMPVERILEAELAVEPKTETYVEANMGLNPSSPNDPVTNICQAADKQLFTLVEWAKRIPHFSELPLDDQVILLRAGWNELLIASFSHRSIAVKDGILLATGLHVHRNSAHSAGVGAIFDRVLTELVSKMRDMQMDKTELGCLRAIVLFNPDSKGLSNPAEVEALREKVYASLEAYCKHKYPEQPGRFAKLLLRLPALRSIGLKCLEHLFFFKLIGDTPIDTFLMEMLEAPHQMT
# human Vitamin D Receptor (VDR), VDR (gene 7421), sequence (P11473 whole entry, looked up, the tested form may be a part): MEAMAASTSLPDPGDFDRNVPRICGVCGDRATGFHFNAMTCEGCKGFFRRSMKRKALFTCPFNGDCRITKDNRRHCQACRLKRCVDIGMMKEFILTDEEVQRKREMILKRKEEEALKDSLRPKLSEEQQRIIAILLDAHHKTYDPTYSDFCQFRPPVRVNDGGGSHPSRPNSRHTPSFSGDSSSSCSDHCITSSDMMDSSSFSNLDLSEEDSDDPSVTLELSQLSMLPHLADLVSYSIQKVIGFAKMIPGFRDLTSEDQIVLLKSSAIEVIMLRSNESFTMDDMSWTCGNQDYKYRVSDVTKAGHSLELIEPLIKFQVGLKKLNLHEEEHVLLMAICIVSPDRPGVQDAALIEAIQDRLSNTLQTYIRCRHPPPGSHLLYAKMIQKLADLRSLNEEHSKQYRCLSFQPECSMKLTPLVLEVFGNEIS
compound,measurement,setting,value
CCCCCCCC#N,outcome,[1],inactive
same,outcome,[2],inactive
same,outcome,[3],inactive
same,outcome,[4],inactive
same,outcome,[5],inactive
same,outcome,[6],inactive
same,outcome,[7],inactive
CCCN[C@H]1CCc2nc(N)sc2C1,outcome,[1],inactive
same,outcome,[8],inactive
same,outcome,[9],inactive
same,outcome,[10],inactive
same,outcome,[3],inactive
same,outcome,[6],inactive
same,outcome,[11],inactive
same,outcome,[12],inactive
same,outcome,[13],inactive
same,outcome,[14],inactive
same,outcome,[15],inactive
same,outcome,[16],inactive
same,outcome,[17],inactive
CC(=O)CCc1ccccc1,outcome,[1],inactive
same,outcome,[8],inactive
same,outcome,[9],inactive
same,outcome,[10],inactive
same,outcome,[5],inactive
same,outcome,[6],inactive
same,outcome,[12],inactive
same,outcome,[13],inactive
same,outcome,[14],inactive
same,outcome,[15],inactive
same,outcome,[16],inactive
same,outcome,[17],inactive
Cc1ccccc1S(=O)(=O)O,outcome,[1],inactive
same,outcome,[8],inactive
same,outcome,[4],inactive
same,outcome,[18],inactive
same,outcome,[7],inactive
same,outcome,[13],inactive
same,outcome,[15],inactive
same,outcome,[17],inactive
CC1=NN(c2cc(Cl)c(S(=O)(=O)O)cc2Cl)C(=O)C1N=Nc1ccc(S(=O)(=O)O)cc1 (configuration not stated),outcome,[9],inactive
same,outcome,[3],inactive
same,outcome,[19],inactive
same,outcome,[18],inactive
same,outcome,[6],inactive
same,outcome,[11],inactive
same,outcome,[12],inactive
same,outcome,[13],inactive
same,outcome,[14],inactive
same,outcome,[15],inactive
same,outcome,[16],inactive
same,outcome,[17],inactive
CN(C)CCCN1c2ccccc2CCc2ccc(Cl)cc21,outcome,[8],inactive
same,outcome,[2],inactive
same,outcome,[10],inactive
same,AC50,[3],11.1 µM (active)
same,outcome,[19],inactive
same,outcome,[4],inactive
same,outcome,[18],inactive
same,outcome,[5],inactive
same,outcome,[6],inactive
same,outcome,[7],inactive
same,AC50,[11],5.79 µM (active)
same,AC50,[13],79 µM (active)
same,outcome,[14],inactive
same,outcome,[15],inactive
same,AC50,[16],86.8 µM (active)
same,outcome,[16],inactive
same,outcome,[17],inactive
C=CC(C)(CCC=C(C)C)OC(=O)c1ccccc1 (configuration not stated),outcome,[1],inactive
same,outcome,[8],inactive
same,outcome,[2],inactive
same,outcome,[3],inactive
same,outcome,[19],inactive
same,outcome,[18],inactive
same,outcome,[20],inactive
same,outcome,[5],inactive
same,outcome,[6],inactive
same,outcome,[7],inactive
same,outcome,[13],inactive
same,outcome,[14],inactive
same,outcome,[15],inactive
same,outcome,[16],inactive
same,outcome,[17],inactive
CCCCCCCCCCC1CO1 (configuration not stated),outcome,[8],inactive
same,outcome,[9],inactive
same,outcome,[10],inactive
same,outcome,[3],inactive
same,outcome,[20],inactive
same,outcome,[5],inactive
same,outcome,[6],inactive
same,outcome,[7],inactive
same,outcome,[11],inactive
same,outcome,[12],inactive
same,outcome,[14],inactive
same,outcome,[15],inactive
same,outcome,[17],inactive
CO[Si](CCCNCCN)(OC)OC,outcome,[1],inactive
same,outcome,[9],inactive
same,outcome,[3],inactive
same,outcome,[19],inactive
same,outcome,[4],inactive
same,outcome,[18],inactive
same,outcome,[20],inactive
same,outcome,[5],inactive
same,outcome,[12],inactive
COC(=O)[C@]1(C)CCC[C@@]2(C)[C@H]1CC=C1C=C(C(C)C)CC[C@@H]12,outcome,[1],inactive
same,AC50,[8],173 µM (active)
same,outcome,[2],inactive
same,outcome,[9],inactive
same,outcome,[10],inactive
same,outcome,[3],inactive
same,outcome,[19],inactive
same,outcome,[18],inactive
same,outcome,[20],inactive
same,outcome,[6],inactive
same,outcome,[7],inactive
same,outcome,[11],inactive
same,outcome,[12],inactive
same,outcome,[13],inactive
same,outcome,[14],inactive
same,outcome,[15],inactive
